PubChem BioAssay (NCATS)
Results filed as inconclusive are left out. A call without a number means that no potency is given here. Activity calls are given as the source filed them. The call rests on the fitted dose curve; in most records, active means well fitted inhibition curve with a large enough effect; inconclusive means small, poorly fitted or top-dose-only effect; inactive means no such curve, though single readings can be large or run the other way. Positions of bridges follow the written chain, without caps; N, C: chain ends. Non-standard residues stand in square brackets, D forms with d. Residues, ends and D or L forms follow the SMILES beside them. *: point of attachment. X1 = CCC(C)C(N)C1=NC(C(=O)*)CS1; dOrn = NCCC[C@@H](N)C(=O)O

Each molecule was assayed against Aldehyde dehydrogenase 1A1 (Homo sapiens) (UniProt P00352) (assay: qHTS for Inhibitors of the Aldehyde Dehydrogenase Family (ALDH1A1) Confirmatory screens (AID 2061316; further: nearly all actives have a fitted effect of over 65% in size)). Settings: ALDH inhibition qHTS; series mostly up to 47.3 µM.
Potency means the concentration at half of the fitted maximal effect.

SMILES	Potency
CC(=O)Nc1sc2c(c1-c1nc3ccccc3s1)CNC2	6.34 µM (active)
CC1(C)CC(=O)c2c(C(F)(F)F)nn(-c3ccc(C(N)=O)c(NC4CCC(OC(=O)CN)CC4)c3)c2C1 (configuration not stated)	inactive
COCCN(C(=O)c1cc(OC)c(OC)c(OC)c1)c1nc(-c2ccccc2)cs1	inactive
COC(=O)N1CCN(Cc2cccc(NC(=O)Nc3ccc(C)nc3)c2F)CC1	inactive
CC(C)(C)Nc1nc(Nc2ccc(C(N)=O)cc2)cc(N)c1C#N	14.2 µM (active)
Cc1nnc(-c2sc(NC(=O)[C@H](C(C)C)n3c(=O)[nH]c4ccccc4c3=O)nc2C)o1	inactive
O=C(C1CCCCC1)N(CCN1CCN(c2ccccc2O)CC1)c1ccccn1	11.3 µM (active)
Cc1csc2c(N[C@@H](C)CN3CCN(S(=O)(=O)c4ccc(Cl)c(Cl)c4)CC3)ncnc12	8.96 µM (active)
O=C(O)c1cnn(-c2nc3cc(OC(F)(F)F)c(Cl)cc3[nH]2)c1	inactive
CCC(C)C(N)C1=NC(C(=O)N[C@@H](CC(C)C)C(=O)N[C@H](CCC(=O)O)C(=O)N[C@H](C(=O)N[C@H]2CCCCNC(=O)[C@H](CC(N)=O)NC(=O)[C@@H](CC(=O)O)NC(=O)[C@H](Cc3cnc[nH]3)NC(=O)[C@@H](Cc3ccccc3)NC(=O)[C@H]([C@@H](C)CC)NC(=O)[C@@H](CCCN)NC2=O)[C@@H](C)CC)CS1 (some centres not stated) (X1-L[dE]IK[dOrn]I[dF]H[dD]N; lactam 4-C)	4 µM (active)
CCOC(=O)c1cccc(CNc2ccc(N(C)C(=O)Nc3ccccc3)cc2)c1	inactive
Cc1ncc(-c2ccnc(Nc3ccc(S(C)(=O)=O)cc3)n2)n1C(C)C	inactive
COc1ccc(CCO[C@@H]2CCCC[C@H]2N2CC[C@@H](O)C2)cc1OC	inactive
O=C(Nc1ccccc1)N1CCN(Cc2ccc3ccccc3n2)CC1	inactive
O=C(CCCCCCC(=O)Nc1ccccc1)NO	inactive
COc1cc(C(O)C2COC(c3ccc(OC4OC(CO)C(O)C(O)C4O)c(OC)c3)C2CO)ccc1O (configuration not stated)	inactive

SMILES	Potency
Cn1cnc(-c2nccc3c(=O)[nH]c(OCCCC(F)(F)F)nc23)c1	inactive
N[C@@H](CCNCc1ccc(Cl)cc1)C(=O)N1CCCCC1	inactive
CN(C)c1ccc(C2O[C@@H](c3ccccc3)C[C@H](c3ccccc3)O2)cc1 (some centres not stated)	10 µM (active)
COc1cc(/C=C/C(=O)OCC2OC(OC3(CO)OC(CO)C(O)C3O)C(O)C(O)C2O)ccc1O (configuration not stated)	inactive
CCCN1CCC=C(c2cc(-c3ccc(C)cc3)no2)C1	inactive
CCCCNC(=O)[C@@H]1Cc2ccccc2N1C(=O)[C@@H](N)CC	inactive
Nc1ccccc1NC(=O)c1ccc(CNC(=O)OCc2cccnc2)cc1	inactive
CC[C@H](CO)Nc1nc(NCc2ccc(-c3ccccn3)cc2)c2ncn(C(C)C)c2n1	inactive
Cc1ccccc1C#Cc1ccc(CCC(=O)O)cc1	inactive
CN(C)c1ccc2c(c1)OC(N)=C(C#N)C2c1cccc(C(F)(F)F)c1 (configuration not stated)	inactive
CC(C)C[C@H](NC(=O)[C@@H](NC(=O)c1cccc(-c2ccccc2)n1)[C@@H](C)O)B(O)O	inactive
O=C1CC(c2ccc([N+](=O)[O-])cc2)=NN1c1ccccc1	inactive
CCCN(CCN1CCN(c2ccccc2OC)CC1)C1CCc2ncsc2C1 (configuration not stated)	inactive
COc1ccnc(CCc2nc3ncccc3[nH]2)c1	inactive
CN(C)C(=O)Nc1cccc(-c2ccc(N(C)C)cc2)c1	inactive
COc1ccc(-c2cc3onc(-c4ccncc4)c3c(=O)n2C)cc1	inactive
